Test results reported in the supplement of paper PMC8728848.
Shown is part of a subset that was picked to be rich in the strongest signals.

Columns and labels:
Test in all cases: glycan array binding signal (z-score within array); higher = stronger binding
Settings in all cases: glycan notation: IUPAC condensed, linker removed
[1] = molecular target: Fuc(a1-2)Gal(b1-3)GlcNAc(b1-3)[Gal(b1-4)GlcNAc(b1-6)]Gal(b1-4)Glc
Outline: (§1)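 Negative Z-scores can be read as non-binding. The Z-score is calculated within each array and then averaged across arrays of one protein sequence at different concentrations or buffers and across linkers. Arrays, 3228 in all, were curated from the Consortium for Functional Glycomics database and kept only where the protein sequence was available.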

[2] = molecular target: Fuc(a1-2)Gal(b1-3)[Fuc(a1-4)]GlcNAc
Outline: as §1

[3] = molecular target: Fuc(a1-2)Gal(b1-3)[Fuc(a1-4)]GlcNAc(b1-2)Man(a1-3)[Fuc(a1-2)Gal(b1-3)[Fuc(a1-4)]GlcNAc(b1-2)Man(a1-6)]Man(b1-4)GlcNAc(b1-4)[Fuc(a1-6)]GlcNAc(b1-4)[Fuc(a1-6)]GlcNAc
Outline: as §1

[4] = molecular target: Fuc(a1-2)Gal(b1-4)GlcNAc(b1-3)[Fuc(a1-3)[Gal(b1-4)]GlcNAc(b1-6)]Gal(b1-4)Glc
Outline: as §1

[5] = molecular target: Fuc(a1-2)Gal(b1-4)[Fuc(a1-3)]GlcNAc(b1-3)Gal(b1-4)[Fuc(a1-3)]GlcNAc(b1-3)Gal(b1-4)[Fuc(a1-3)]GlcNAc
Outline: as §1

[6] = molecular target: Fuc(a1-2)[Gal(a1-3)]Gal(b1-4)GlcNAc(b1-3)GalNAc
Outline: as §1

[7] = molecular target: Fuc(a1-3)[Gal(b1-4)]GlcNAc(b1-2)Man(a1-3)[Fuc(a1-3)[Gal(b1-4)]GlcNAc(b1-2)Man(a1-6)]Man(b1-4)GlcNAc(b1-4)GlcNAc
Outline: as §1

[8] = molecular target: Gal(a1-3)Gal(b1-3)GlcNAc(b1-2)Man
Outline: as §1

[9] = molecular target: Gal(a1-3)Gal(b1-3)GlcNAc(b1-6)GalNAc
Outline: as §1

[10] = molecular target: Gal(a1-3)Gal(b1-4)GlcNAc(b1-6)GalNAc
Outline: as §1

[11] = molecular target: Gal(b1-4)GlcNAc
Outline: as §1

[12] = molecular target: Gal(b1-4)GlcNAc(b1-2)[Gal(b1-4)GlcNAc(b1-4)]Man(a1-3)[GlcNAc(b1-4)][Gal(b1-4)GlcNAc(b1-2)[Gal(b1-4)GlcNAc(b1-6)]Man(a1-6)]Man(b1-4)GlcNAc(b1-4)GlcNAc
Outline: as §1

[13] = molecular target: Gal(b1-4)GlcNAc(b1-2)[Gal(b1-4)GlcNAc(b1-6)]Man(a1-6)[GlcNAc(b1-4)][Gal(b1-4)GlcNAc(b1-2)Man(a1-3)]Man(b1-4)GlcNAc(b1-4)GlcNAc
Outline: as §1

[14] = molecular target: Gal(b1-4)GlcNAc(b1-3)Gal(b1-4)GlcNAc(b1-3)Gal(b1-4)GlcNAc(b1-3)Gal(b1-4)GlcNAc(b1-2)Man(a1-3)[Gal(b1-4)GlcNAc(b1-3)Gal(b1-4)GlcNAc(b1-3)Gal(b1-4)GlcNAc(b1-3)Gal(b1-4)GlcNAc(b1-2)Man(a1-6)]Man(b1-4)GlcNAc(b1-4)[Fuc(a1-6)]GlcNAc
Outline: as §1

[15] = molecular target: Gal(b1-4)GlcNAc(b1-3)Gal(b1-4)GlcNAc(b1-3)Gal(b1-4)GlcNAc(b1-3)Gal(b1-4)GlcNAc(b1-3)Gal(b1-4)GlcNAc(b1-2)Man(a1-3)[Gal(b1-4)GlcNAc(b1-3)Gal(b1-4)GlcNAc(b1-3)Gal(b1-4)GlcNAc(b1-3)Gal(b1-4)GlcNAc(b1-3)Gal(b1-4)GlcNAc(b1-2)Man(a1-6)]Man(b1-4)GlcNAc(b1-4)[Fuc(a1-6)]GlcNAc
Outline: as §1

[16] = molecular target: Gal(b1-4)GlcNAc(b1-3)GalNAc
Outline: as §1

[17] = molecular target: Gal(b1-4)GlcNAc(b1-6)[Gal(b1-3)]GalNAc
Outline: as §1

[18] = molecular target: Gal3S(b1-4)Glc
Outline: as §1

[19] = molecular target: Gal6S(b1-4)Glc6S
Outline: as §1

[20] = molecular target: GalNAc(b1-4)GlcNAc6S
Outline: as §1

[21] = molecular target: GlcA(b1-6)Gal
Outline: as §1

[22] = molecular target: GlcNAc(a1-4)Gal(b1-4)GlcNAc(b1-3)Gal(b1-4)Glc
Outline: as §1

[23] = molecular target: GlcNAc(a1-4)Gal(b1-4)GlcNAc(b1-3)Gal(b1-4)GlcNAc(b1-3)Gal(b1-4)GlcNAc
Outline: as §1

[24] = molecular target: GlcNAc(b1-3)Gal(b1-4)GlcNAc(b1-2)[GlcNAc(b1-3)Gal(b1-4)GlcNAc(b1-6)]Man(a1-6)[GlcNAc(b1-3)Gal(b1-4)GlcNAc(b1-2)Man(a1-3)]Man(b1-4)GlcNAc(b1-4)GlcNAc
Outline: as §1

[25] = molecular target: GlcNAc(b1-3)Gal(b1-4)GlcNAc(b1-3)Gal(b1-4)GlcNAc(b1-3)Gal(b1-4)GlcNAc(b1-2)[GlcNAc(b1-3)Gal(b1-4)GlcNAc(b1-3)Gal(b1-4)GlcNAc(b1-3)Gal(b1-4)GlcNAc(b1-6)]Man(a1-6)[GlcNAc(b1-3)Gal(b1-4)GlcNAc(b1-3)Gal(b1-4)GlcNAc(b1-3)Gal(b1-4)GlcNAc(b1-2)Man(a1-3)]Man(b1-4)GlcNAc(b1-4)[Fuc(a1-6)]GlcNAc
Outline: as §1

[26] = molecular target: GlcNAc(b1-3)Gal(b1-4)GlcNAc(b1-3)Gal(b1-4)GlcNAc(b1-3)Gal(b1-4)GlcNAc(b1-3)Gal(b1-4)GlcNAc(b1-2)Man(a1-3)[GlcNAc(b1-3)Gal(b1-4)GlcNAc(b1-3)Gal(b1-4)GlcNAc(b1-3)Gal(b1-4)GlcNAc(b1-3)Gal(b1-4)GlcNAc(b1-2)Man(a1-6)]Man(b1-4)GlcNAc(b1-4)GlcNAc
Outline: as §1

[27] = molecular target: GlcNAc(b1-3)[GlcNAc(b1-6)]Gal(b1-4)GlcNAc
Outline: as §1

[28] = molecular target: GlcNAc(b1-4)Gal(b1-4)GlcNAc
Outline: as §1

B1: Pwp2 (Candida glabrata) (protein)
chain: MGSSHHHHHHSSGLVPRGSHMASKNPVELNNVCTFPNDYGRIPGFTVLVGRLGLLISASDYKELLRYPGAFLIATQDTMTTSPNFELTGFPFFTGLYGLTVFPLDLLVELRGYFVPPNSGQYTFTLSDSDDAAIIFLGNPSAFPCGDLQNWPKPSEEDITVTDHLFPSRTLYLIEGVAYPMRIAYYNGIGAGRLNAAFIDPSGTRHTNWEGYIWQYDPCSTCTYS
- glycan array binding signal (z-score) [1]: -0.594
- glycan array binding signal (z-score) [2]: -0.451
- glycan array binding signal (z-score) [3]: 6.32
- glycan array binding signal (z-score) [4]: 0.384
- glycan array binding signal (z-score) [5]: -0.086
- glycan array binding signal (z-score) [6]: -0.603
- glycan array binding signal (z-score) [7]: 2.54
- glycan array binding signal (z-score) [8]: -0.046
- glycan array binding signal (z-score) [9]: -0.526
- glycan array binding signal (z-score) [10]: -0.281
- glycan array binding signal (z-score) [11]: -0.286
- glycan array binding signal (z-score) [12]: -0.248
- glycan array binding signal (z-score) [13]: -0.569
- glycan array binding signal (z-score) [14]: 3.91
- glycan array binding signal (z-score) [15]: 1.62
- glycan array binding signal (z-score) [16]: -0.473
- glycan array binding signal (z-score) [17]: 1.6
- glycan array binding signal (z-score) [18]: -0.429
- glycan array binding signal (z-score) [19]: -0.419
- glycan array binding signal (z-score) [20]: -0.448
- glycan array binding signal (z-score) [21]: -0.235
- glycan array binding signal (z-score) [22]: -0.466
- glycan array binding signal (z-score) [23]: -0.42
- glycan array binding signal (z-score) [24]: 4.24
- glycan array binding signal (z-score) [25]: 5.45
- glycan array binding signal (z-score) [26]: -0.549
- glycan array binding signal (z-score) [27]: -0.141
- glycan array binding signal (z-score) [28]: -0.446
